39 compounds from PubChem BioAssay (EPA / NIEHS) can be followed below.

Results filed as inconclusive are left out. Active and inactive are the calls of the source. The calls were made as follows: active = hit-call score of the fitted dose curve at least 0.9, where 1 is the maximum; inconclusive = response in the unintended direction; inactive = score below 0.9.

Nuclear receptor subfamily 1 group I member 3 (Homo sapiens), sequence (Q14994 whole entry, looked up): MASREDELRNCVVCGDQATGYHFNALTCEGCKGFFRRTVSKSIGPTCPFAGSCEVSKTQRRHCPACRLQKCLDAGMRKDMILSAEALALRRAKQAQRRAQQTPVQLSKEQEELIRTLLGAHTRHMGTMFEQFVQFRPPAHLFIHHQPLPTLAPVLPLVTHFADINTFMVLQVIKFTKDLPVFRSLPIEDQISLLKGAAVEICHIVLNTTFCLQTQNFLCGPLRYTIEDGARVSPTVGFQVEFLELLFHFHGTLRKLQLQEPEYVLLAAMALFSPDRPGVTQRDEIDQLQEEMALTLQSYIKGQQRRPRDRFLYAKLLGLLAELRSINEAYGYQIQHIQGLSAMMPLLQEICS

This experiment deals with Nuclear receptor subfamily 1 group I member 3 (Homo sapiens) (UniProt Q14994). Briefly: ATG_CAR_TRANS: Attagene TRANS-FACTORIAL HepG2 Assay for human Constitutive Androstane Receptor (CAR) (AID 2282969).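 Also: activators raise reporter mRNA above DMSO so AC50 marks induction.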 As to conditions: HepG2 Attagene TRANS-FACTORIAL CAR reporter. The protocol:
ATG_TRANS is a cell-based, multiplexed-readout assay that uses HepG2, a human liver cell line, with measurements taken at 24 hours after chemical dosing in a 24-well plate.ATG_CAR_TRANS is one of 30 assay component(s) measured or calculated from the ATG_TRANS assay. It is designed to make measurements of mRNA induction, a form of inducible reporter, as detected with fluorescence intensity signals by Reverse transcription polymerase chain reaction (RT-PCR) and Capillary electrophoresis technology.Data from the assay component ATG_CAR_TRANS was analyzed into 1 assay endpoint. This assay endpoint, ATG_CAR_TRANS, was analyzed in the positive analysis fitting direction relative to DMSO as the negative control and baseline of activity. Using a type of inducible reporter, measures of mRNA for gain-of-signal activity can be used to understand the reporter gene at the transcription factor-level as they relate to the gene NR1I3. Furthermore, this assay endpoint can be referred to as a primary readout, because this assay has produced multiple assay endpoints where this one serves a reporter gene function. To generalize the intended target to other relatable targets, this assay endpoint is annotated to the nuclear receptor intended target family, where the subfamily is non-steroidal.
Human liver HepG2 cells are transiently transfected with multiple reporter transcription units (MRTUs) in 6-well plates using FuGene 6 reagent (Roche; 3 ml FuGene/1 mg DNA). The MRTU constructs are regulated by a cis-regulating element (promoter). […] A major difference between the CIS and TRANS system is that in CIS activities of endogenous TFs are measured, whereas the TRANS assay evaluates changes in activities of exogenous, chimeric NR-Gal4 proteins. […] At the end of 24 hour incubation, total RNA was isolated using TriZol reagent (Invitrogen). The isolated RNA is then reverse-transcribed using oligo(dT) primer and Mo-MLV reverse transcriptase (Invitrogen) with DNAse I (Ambion) treatment for 30 min. The one-tenth of the produced cDNA was amplified by PCR using Taq DNA polymerase (Invitrogen) and two reporter sequence-specific primers. The PCR products were fluorescently labeled by primer extension with 6-arboxyfluorescein (6-FAM) 5'-labeled reporter sequence-specific primer (2 min at 95 C, 20 s at 68 C and 10 min at 72 C) and these products were digested with 5U of HpaI (New England Biolabs) for 2h at 37 C. The fragments were purified using Qiaquick PCR columns (Qiagen), analyzed on an ABI 3130xL genetic analyzer (Applied Biosystems) with peak positions identified by using a set of X-rhodamine (ROX)-labeled MapMarker1000 molecular weight standards (BioVentures). The raw capillary electrophoresis data was processed using Attagraph software (Attagene).
Consider `COCCO`, for which the result was inactive. On to `N#CSCSc1nc2ccccc2s1`, for which the compound was called inactive. For `C=CCOC(Cn1ccnc1)c1ccc(Cl)cc1Cl` (centres undefined), the compound was classed as inactive. Turning to `CCCN(CCC)c1c([N+](=O)[O-])cc(C(F)(F)F)c(N)c1[N+](=O)[O-]`, the call was inactive. Then `CC(C)(c1ccc(O)cc1)c1ccc(O)cc1`, with “inactive”; and `CCCN(CCC)C(=O)SCC`, with “inactive”.

Take `c1ccc(Nc2ccccc2)cc1`: the result was inactive.

In the case of `O=C(O)c1ccccc1`, the compound was called inactive. As to `N[C@@H](Cc1cc(I)c(Oc2ccc(O)c(I)c2)c(I)c1)C(=O)O`, the call was inactive. `COc1c(Cl)ccc(Cl)c1C(=O)O`: the compound was called inactive. Take `O=C(c1ccccc1)C1CCCCC1`: the compound was classed as inactive. The value for `CCSC(=O)N(CC(C)C)CC(C)C` was “inactive”; that for `CC(C)CCCCCCc1ccc(O)cc1` was “inactive”; that for `CCCCOCCOCCOCc1cc2c(cc1CCC)OCO2` was “inactive”.

With `COc1nc(C)nc(NC(=O)NS(=O)(=O)c2ccccc2OCCCl)n1`, the outcome was inactive. The value for `OB(O)O` was “inactive”; that for `CCC(O)=C1C(=O)CC(C(=O)O)CC1=O` (centres undefined) was “inactive”; that for `O=C(c1ccc(O)cc1O)c1ccc(O)cc1O` was “inactive”.

On to `CCOC(=O)c1ccc(O)cc1`, for which the result was inactive. As to `CCCCOC(=O)C(C)Oc1ccc(Oc2ccc(C(F)(F)F)cn2)cc1` (centres undefined), the outcome was inactive.

On to `CCOC(=O)C(C)Oc1ccc(Oc2cnc3cc(Cl)ccc3n2)cc1` (centres undefined), for which the call was inactive. Then `COC(=O)c1ccc(CNS(C)(=O)=O)cc1S(=O)(=O)NC(=O)Nc1nc(OC)cc(OC)n1`, with “inactive”; and `CC1(C)C(C=C(Cl)Cl)C1C(=O)OCc1cccc(Oc2ccccc2)c1` (centres undefined), with “inactive”; and `CCOC(=O)[C@H](C)Oc1ccc(Oc2nc3ccc(Cl)cc3o2)cc1`, with “inactive”.

For `CCN(Cc1c(F)cccc1Cl)c1c([N+](=O)[O-])cc(C(F)(F)F)cc1[N+](=O)[O-]`, the call was inactive. Then `CCCCC(CC)COC(=O)c1ccccc1C(=O)O` (centres undefined), with “inactive”. Consider `CN(C)C(=O)Nc1ccc(Cl)c(Cl)c1`, for which the result was inactive. On to `CCCCC(CC)CN1C(=O)C2C3C=CC(C3)C2C1=O` (centres undefined), for which the compound was called inactive. Then `CCC(C)OC(=O)N1CCCCC1CCO` (centres undefined), with “inactive”. Consider `CCOC(=O)C(C)Oc1ccc(Oc2nc3ccc(Cl)cc3o2)cc1` (centres undefined), for which the outcome was inactive. `COC(=O)c1ccccc1S(=O)(=O)NC(=O)Nc1nc(OC(F)F)cc(OC(F)F)n1`: the outcome was inactive.

Regarding `CCCCOC(=O)[C@@H](C)Oc1ccc(Oc2ccc(C(F)(F)F)cn2)cc1`, the compound was called inactive. Then `CCOC(=O)NCCOc1ccc(Oc2ccccc2)cc1`, with “inactive”. Then `COC(=O)c1cccc(C)c1S(=O)(=O)NC(=O)Nc1nc(OCC(F)(F)F)nc(N(C)C)n1`, with “inactive”; and `CCCOC(=O)NCCCN(C)C`, with “inactive”. Consider `CCNc1nc(N)nc(Cl)n1`, for which the compound was called inactive. Take `CC(=O)S[C@@H]1CC2=CC(=O)CC[C@]2(C)[C@H]2CC[C@@]3(C)[C@@H](CC[C@@]34CCC(=O)O4)[C@H]12`: the outcome was inactive. Then `CCCOC(=O)c1ccc(C(=O)OCCC)nc1`, with “inactive”; and `O=C(O)C1(C(=O)Nc2ccc(Cl)cc2Cl)CC1`, with “inactive”.
